AID504770 – E. coli YBA685 growth inhibition, screen for V. cholerae RctB inhibitors. E. coli YBA685 rctB-dependent plasmid, OD600 growth, 3 h; hits give low values. z-score (no concentration beside the values). 130,000 tested, 0.27% active. AID 504770; in the data active = z-score below about -2, passing the limit was not always enough
PV pol inh – poliovirus RNA polymerase inhibition. P03300. poliovirus polymerase elongation, fluorescence polarization; hits give low values. % elongation, % (compound at 16.7 µg/mL). 150,000 tested, 0.66% active; in the data active = % elongation below about 90%
Mtb MenB inh – Mtb MenB enzyme inhibition | P9WNP5 | MenB enzyme assay, absorbance read-out | inhibition, % (no concentration beside the values) | 100,000 tested, 0.43% active; in the data active = inhibition above about 21%, passing the limit was not always enough
MbtI inh – blocks the Mycobacterium tuberculosis siderophore enzyme MbtI; P9WFX0; purified MbtI enzyme, fluorescence intensity read-out; inhibition, % (no concentration beside the values); 100,000 tested, 0.89% active; in the data active = inhibition mostly above about 56%, no sharp cut-off; inactive = mostly below about 77%
Target sequence (P9WFX0 whole entry, looked up): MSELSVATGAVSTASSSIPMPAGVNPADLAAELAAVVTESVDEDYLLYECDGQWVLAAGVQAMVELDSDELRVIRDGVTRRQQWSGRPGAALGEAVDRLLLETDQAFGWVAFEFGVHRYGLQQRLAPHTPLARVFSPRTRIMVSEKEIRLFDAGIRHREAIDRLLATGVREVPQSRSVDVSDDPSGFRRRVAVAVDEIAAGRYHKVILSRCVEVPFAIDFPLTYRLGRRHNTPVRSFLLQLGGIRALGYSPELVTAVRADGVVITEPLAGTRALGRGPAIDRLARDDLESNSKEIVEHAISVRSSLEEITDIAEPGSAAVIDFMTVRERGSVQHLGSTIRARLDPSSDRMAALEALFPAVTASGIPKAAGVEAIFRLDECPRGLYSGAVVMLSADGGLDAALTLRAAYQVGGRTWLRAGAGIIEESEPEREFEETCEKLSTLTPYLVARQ
Active calls of the source: *; i = inactive; nt = not tested or not shown; ! = a repeat was not active. The list is not random: actives were taken first. Their share in the collection is about 1.4%.

SMILES | AID504770 | PV pol inh | Mtb MenB inh | MbtI inh
CCCn1c(SCC(=O)c2ccc3c(c2)OCCO3)nnc1-c1ccco1 | -3.8* | 100 | -23 | 7
Cc1sc2c(c1C)C1=NS(=O)(=O)CCN1C=N2 | 0.35 | 76* | -33 | 112
Cc1nc(C(F)(F)F)ccc1C(=O)N1CCC(n2cccc2)CC1 | 0.4 | 103 | 4 | -4
O=C(O)Cc1ccc(NCc2ccc(Br)cc2)cc1 | -0.65 | 102 | 4 | 66*
Cc1cc(C(=O)NC2CCCCCC2)no1 | -0.4 | 106 | -3 | -10
O=C1c2ccccc2CC1Sc1nnc(-c2ccco2)c(-c2ccco2)n1 (stereo not drawn) | 0.9 | 99 | 5 | 97*
O=C1OCCC1Oc1ncnc2ccccc12 (stereo not drawn) | 0 | 103 | 1 | -6
O=S1(=O)CCC(NC(=S)SCCOc2ccccc2OCCO)C1 (stereo not drawn) | -3* | 100 | 19 | 0
COc1ccc(N2CC(NC(=O)/C=C\c3ccc4c(c3)OCO4)CC2=O)cc1OC (stereo not drawn) | nt | 105 | nt | nt
CCOC(=O)c1c(NC(=O)c2cc(-c3ccc(Br)cc3)on2)sc(C)c1C | nt | 89* | nt | nt
COc1ccccc1/C=C1/C(=O)ON=C1C | -2.8* | 103 | -13 | 9
CN(C)C(=O)CSc1ccccc1C(=O)O | 0.8 | 106 | -17 | 4
CC(CC(=O)N1CCOCC1)c1ccccc1 (stereo not drawn) | 1.2 | 104 | 8 | -5
C[CH2][Hg][S]c1ccccc1C(=O)O | -5.4* | 100 | 6 | -47
CN1/C(=N\O)c2cccc3cccc1c23 | 0.25 | 96 | -70 | 81*
O=C(CCS(=O)(=O)c1cccc2nonc12)N1CCN(C(c2ccccc2)c2ccc(Cl)cc2)CC1 (stereo not drawn) | 0.2 | 100 | -5 | 9
CCO/C=C1/C(=O)N(c2ccc(S(=O)(=O)N3CCOCC3)cc2)C(=O)c2ccccc21 | 0.6 | 96 | -23 | 17
CCc1ccc(OC(=O)CSc2nnc(-c3ccc4c(c3)OCO4)o2)cc1 | nt | 102 | nt | nt
CCOC(=O)c1s/c(=N/N=C(C)C)n(C)c1C | -0.8 | 102 | -15 | 56*
Brc1ccc2c(c1)C1CC(c3ccccc3)=NN1C(c1ccco1)O2 (stereo not drawn) | -0.05 | 108 | -32 | -71
Cn1ncc(Br)c1C(=O)NN | 0.2 | 107 | -7 | nt
O=c1oc(Cl)c(Cl)c2ccccc12 | nt | 90*! | -9 | 4
CSc1[nH]c(=O)[nH]c(=O)c1C#N | 0.2 | 101 | -11 | 0
COC(=O)COc1ccc(S(=O)(=O)Nc2ccc(C(F)(F)F)cc2)cc1 | -0.85 | 98 | 0 | -14
Cc1cc(C)c2c(=O)n(-c3ccccc3)[nH]c2n1 | 0.2 | 101 | -49 | 52*
SMILES | AID504770 | PV pol inh | Mtb MenB inh | MbtI inh
N#CSc1ccc(N)cc1 | -1.5 | 99 | nt | 6
COC(=O)Cn1c(C(=O)OC)cc2c1ccn2C | 1.1 | 103 | 33* | 24
O=S(=O)(Cc1ccc(Cl)cc1)Nc1nc2ccccc2s1 | -0.7 | 101 | -21 | -3
O=C(O)C(CO)c1ccccc1 (stereo not drawn) | 0.1 | 98 | 26* | 0
O=C(Oc1ccccc1-c1nnco1)c1ccc(C(F)(F)F)cc1 | -0.55 | 105 | -80 | -104
O=c1c(=NNc2nn[nH]n2)c(=O)c2ccccc12 | -1.4 | -20* | -474 | 16
CSC(N)=Nc1ccc(Cl)cc1 | -2.5*! | nt | nt | nt
Cn1ccnc1P(=S)(c1nccn1C)N1CCOCC1 | -0.2 | 80* | -1 | 87*
O=C(O)Cn1cc(C=C2C(=O)NC(=O)NC2=O)c2ccccc21 | -0.25 | 111 | -249 | nt
CCN(CC)c1ncc2c(=S)[nH]c(=S)[nH]c2n1 | -0.1 | 100 | -9 | -6
CC(=O)Oc1ccc(OC(C)=O)c(C2=C3C(=O)N(CCc4c[nH]c5ccccc45)CC(=O)N3CCC2)c1 | 0.3 | 104 | 12 | 100*
N#Cc1c(N2CCCC2)nc(N)c2c(N)nc(N3CCCC3)cc12 | -0.45 | 74* | 3 | -41
Nn1c(CCC2CCCCC2)n[nH]c1=S | -0.15 | 81* | -63 | 86*
CN(C)CCN(C)C1Cc2ccccc2C1 | 0.35 | 99 | -6 | 2
Cc1cccc(NC(=O)CN(C2=NC3CS(=O)(=O)CC3S2)c2ccccc2)c1 (stereo not drawn) | 0.7 | 99 | -66 | 4
CC1CN(C(=O)c2ccc(C#N)cc2)CC(C)O1 (stereo not drawn) | -0.15 | 100 | 17 | 2
CN(c1ccc(O)cc1)c1nc(O)c(C2=c3ccccc3=NC2=O)s1 | -0.45 | 100 | -128 | -12
c1ccc(-c2cccnn2)cc1 | -0.6 | nt | nt | nt
Cc1ccc(Cl)cc1NC(=O)Nc1cn(CC(C)C)c(=O)c2ccccc12 | nt | 69* | nt | nt
Cc1nc2cc3ccccc3cc2c(=O)n1CCCNC1CCCCC1 | 1.4 | 90* | -10 | nt
Cc1cc(=O)oc2c(/C=N/c3ccccn3)c(O)ccc12 | 0.1 | 88* | -23 | 32
O=C1Nc2ccccc2/C1=N\N1C(=O)/C(=C/c2ccccc2)N=C1c1ccccc1 | -1.1 | 88* | -57 | nt
COC(=O)c1cc(-c2ccccc2)sc1NC(=O)C1CCCO1 (stereo not drawn) | -0.85 | 85* | -33 | nt
c1ccc(OCCSC2=NCCN2)cc1 | -1.4 | 101 | -37 | 89*
COc1ccc(CC(=O)n2[nH]c(=O)cc(C)c2=O)cc1OC | -0.75 | 99 | 0 | 56*
SMILES | AID504770 | PV pol inh | Mtb MenB inh | MbtI inh
Cc1ccccc1NC(=S)N/N=C/c1ccc(O)cc1O | 1.9 | 81* | -59 | 21
O=c1ccc(S(=O)(=O)N2CCCC2)cn1Cc1c(-c2ccccc2)nc2sccn12 | -0.1 | 103 | -2 | 3
CC(C)Nc1nc(NC(C)C)nc(C(N)=O)n1 | 1.2 | 100 | 35* | 5
CCn1cc(C(=O)O)c(=O)c2cc(F)c(N3CCN(C(=O)c4ccc(F)cc4)CC3)cc21 | -3.7* | 102 | -19 | -94
Cc1ccccc1CSCc1nnc(-c2ccccc2)o1 | 0.15 | 103 | -7 | 11
N#Cc1ccc(Sc2ccc(C#N)c(C#N)c2)cc1C#N | -0.85 | 100 | -53 | 100*
Cn1cc(NC(=O)N(Cc2ccco2)CC2CCCO2)c2ccccc2c1=O (stereo not drawn) | 0.1 | 82* | -27 | -13
CC(=Nc1ccccc1)C1=C(O)CCCC1=O | -0.55 | 103 | 0 | 3
CCOC(=O)c1ccc(NC(=O)CCc2c(C)nc3cc(-c4ccccc4OC)nn3c2C)cc1 | 1.2 | nt | nt | nt
CC(C)(C)OC(=O)N1CC2C(C1)C2NC(=O)c1nsc(Cl)c1Cl (stereo not drawn) | -1 | 104 | -73 | -7
COc1cccc(C(=O)CS)c1 | 2.3 | 101 | -10 | 87*
Cc1nc(C(=O)Nc2ccc(Cl)cc2)sc1C(=O)Nc1ccc(Cl)cc1 | 0.45 | 69* | 5 | 64*
O=C(Nc1nc2nc(-c3cccs3)cc(C(F)(F)F)c2s1)c1ccco1 | -0.3 | 112 | 0 | -104
CCN(c1ccccc1)S(=O)(=O)c1ccc(Cl)cc1 | 0.25 | 102 | -53 | -11
CC1Cc2ccccc2N1C(=O)COc1ncnc2ccccc12 (stereo not drawn) | -0.3 | 103 | nt | -8
O=C(Sc1cccs1)C1COc2ccccc2O1 (stereo not drawn) | -2.3* | nt | nt | nt
O=C(c1cc(=O)[nH]c2ccccc12)N1CCSC1=NCCc1ccccc1 | 0 | 64* | -7 | -5
Oc1ccc(Cl)cc1-c1csnn1 | -2.2* | 100 | 2 | 9
c1nc2c3sc4nc(N5CCOCC5)c5c(c4c3ncn2n1)CCC5 | 1.4 | 100 | 28* | 1
CSc1sc(C(=O)N2CCOCC2)cc1-c1nc(-c2ccc(Cl)cc2)cs1 | 0.8 | nt | nt | nt
CC(C)N=C(N)/N=C(\N)Nc1ccc(Cl)cc1 | nt | 99 | 0 | -16

From PubChem BioAssay
